# Assay outcomes: PubChem, Sanford-Burnham Center for Chemical Genomics
# The list is not random: actives were taken first. Their share in the collection is about 4%.
# CF NFkB inh – inhibitors of PAF-induced NF-kB signaling, primary screen, cell-based, GFP fluorescence, uHTS; KKLEB NF-kB-GFP reporter, GFP fluorescence overnight; inhibition, % at 5 µM; 360,000 compounds, 0.86% hits;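 active = at least 50% inhibition at 5 µM, scaled per plate between neutral and stimulator controls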;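 also: PAF is a Pseudomonas aeruginosa culture filtrate used as stimulus; plate controls were PAF-stimulated DMSO wells for no effect and unstimulated DMSO wells for full effect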
# TROY signal inh – inhibitors of TROY-driven NF-kB signaling, primary screen, Q293 LMP1-TROYcd cells, NF-kB luciferase, uHTS | Q293 LMP1-TROYcd NF-kB luciferase reporter, 4 h | inhibition, % at 10 µM | 360,000 compounds, 0.98% hits | AID 1347056, 2019;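 active = compounds whose plate-normalised and pattern-corrected inhibition of the luciferase reporter signal at the single screening dose is 50% or more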
# HIF-2a inh – HIF-2a reporter inhibitors, primary screen, luminescence, 786-0 RCC cells; inhibition, % at 18.8 µM; 360,000 compounds, 0.72% hits; AID 624352, 2012; 786-0 RCC cells HIF-2a reporter, luciferase luminescence, overnight;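 active = inhibition of the luminescence signal of 40% or more relative to plate controls, in a single-dose primary screen at 18.75 µM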
# TWEAK Fn14 block – inhibitors of TWEAK-Fn14 signaling, primary screen, luciferase reporter cells, uHTS; inhibition, % at 10 µM; 360,000 compounds, 2% hits; TWEAK-stimulated Fn14 reporter cells, luciferase luminescence, 8 h; in the data active = inhibition above about 50%
# Peg3 promoter – Peg3 promoter-driven luciferase inhibitors, primary screen, cell-based, HeLa, luciferase luminescence; 360,000 compounds, 1.7% hits; AID 588405, 2011; inhibition, % at 20 µM; HeLa PEG-Prom luciferase reporter, overnight;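 active = inhibition of at least 50% at 20 µM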
# KKLEB tox – cytotoxicity in KKLEB CF airway cells, primary screen, cytotoxicity control for CF NF-kB inhibitor project, cell-based, uHTS, fluorescence assay plates | KKLEB CF airway cells viability, ATPlite luminescence, overnight; active compounds read low; cells stimulated with P. aeruginosa culture filtrate | activity change (cytotoxicity), % at 5 µM | 360,000 compounds, 0.36% hits | AID 602141, 2011;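 active = corrected activity change at or below -50% at 5 µM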
# Numbers without * were called inactive; . = not tested or not shown; ! = a repeat was not active.
SMILES,CF NFkB inh,TROY signal inh,HIF-2a inh,TWEAK Fn14 block,Peg3 promoter,KKLEB tox
COCCCn1cc(CN2CC(N3CCCCC3)CS2(=O)=O)nn1 (configuration not stated),.,-6.8,0.3,-7.8,.,.
O=C(CCn1cccn1)Nc1ccc2c(c1)OCCO2,5.5,61.5*,-0.2,78.3*,-6.8,-2.7
Cc1ccc2ncccc2c1,9.9,-7.3,10.5,0.5,-3.0,-8.9
CNC1=C(N(C(C)=O)c2ccc(Br)cc2)C(=O)c2ccccc2C1=O,75.6*,64.2*,60.2*,90.8*,101.6*,-62.5*
COc1ccc(CCN2C(=O)c3[nH]nc(-c4ccccc4O)c3C2c2cccc(Cl)c2)cc1 (configuration not stated),28.1,29.6,26.9,49.1,97.8*,-7.4
c1ccc(-c2nc3ccccc3o2)nc1,-19.4,-48.4,-157.8,-2.5,-176.6,3.5
COc1ccc(Br)cc1C(=O)Nc1ccc(NC(=O)c2ccco2)cc1,-5.6,-11.0,-18.8,-19.9,-20.9,0.7
COc1ccccc1-c1cccc(-c2nc(C(=O)Nc3nccs3)cc3c2[C@@H](CCO)N(C(=O)CC2CC2)C3)c1,.,4.9,-6.1,27.0,.,.
O=C(/C=C/c1ccc(Cl)cc1)c1ccc([N+](=O)[O-])o1,95.8*,30.6,49.0*,88.1*,106.6*,-48.4
CC(=O)NC1Sc2ccccc2N=C1c1ccccc1 (configuration not stated),-7.0,.,-175.9,53.0*,-199.8,15.8
C[C@@H]1CN([C@H](C)CO)S(=O)(=O)c2ccc(Br)cc2O[C@@H]1CN(C)C(=O)Nc1ccc(C(F)(F)F)cc1,9.6,20.2,6.5,20.3,19.6,-16.6
Cn1cnc([N+](=O)[O-])c1S(=O)(=O)Oc1ccccc1,42.1,44.7,24.6,26.8,102.8*,3.9
Cc1cc(C)n(-c2ccc(C(=O)Nc3ccc(C)c(S(=O)(=O)N(C)C)c3)cc2)n1,6.0,19.9,-8.4,53.5*,19.6,3.0
CCN(CC)c1ccc(S(=O)(=O)N2CCOCC2)cc1NC(=O)CNCc1cccc(Cl)c1,-10.0,1.5,31.4,1.4,29.3,12.1
CCOC(=O)c1c(NC(=O)COC(=O)CCNS(=O)(=O)c2ccccc2)sc(C(=O)NC)c1C,25.9,5.8,4.0,-8.5,-1.6,6.6
O=C(CNS(=O)(=O)c1ccc(F)cc1)N1CCCC1,1.5,6.9,-7.0,-7.7,-1.8,-3.0
CN(C)c1ccc(N/C=C/C(=O)c2ccccc2)cc1,-7.0,23.4,-39.9,95.3*,10.8,-34.7
Cc1cccc(Nc2nnc(SCC(=O)Nc3cccc(S(=O)(=O)N4CCCCC4)c3)s2)c1,10.5,11.7,-200.1,59.7*,-201.6,-16.4
CCCCn1c(N)c(N(CC(C)C)C(=O)c2cc(-c3ccc(F)cc3)nc3ccccc23)c(=O)[nH]c1=O,16.4,-7.2,10.6,19.2,32.6,-8.0
Cc1ccc(-n2nc(C)c3c(-c4cccs4)c(C#N)c(N)nc32)cc1,26.2,7.1,3.0,43.0,86.4*,-3.9
Cc1ccc(-n2nc3c([n+]2[O-])CCc2c-3no[n+]2[O-])cc1,-1.5,-3.8,-24.8,56.9*,2.4,9.0
CCn1ncc(CN2CCC(C(=O)Nc3cccc(-c4cccc(F)c4)c3)CC2)c1C,-7.2,-8.1,9.2,4.1,40.8,-6.3
COc1ncccc1-c1cc2nc(NCCCN(C)C)n(C)c(=O)c2s1,-45.3,-28.1,-38.3,-27.8,-23.0,10.4
O=C1OC(c2ccc(O)cc2)(c2ccc(O)cc2)c2ccccc21,16.7,24.4,23.4,16.7,19.8,-15.1
CN(C)CCC(=O)C(Cc1ccccc1)c1ccccc1 (configuration not stated),20.4,15.2,14.3,13.2,88.6*,-5.3
SMILES,CF NFkB inh,TROY signal inh,HIF-2a inh,TWEAK Fn14 block,Peg3 promoter,KKLEB tox
CS(=O)(=O)N(CC(=O)N1CCOCC1)c1cc(Cl)ccc1Cl,-7.9,4.1,16.4,-1.5,0.9,9.2
Cc1ccc(-c2nc(N/N=C/c3cccc([N+](=O)[O-])c3)c3ccccc3n2)cc1,-24.1,-39.8,-109.6,-0.7,-86.0,-33.5
COc1ccc(S(=O)(=O)N(C(=O)c2ccncc2)c2ccc3oc4c(c3c2)CCCC4)cc1,32.4,44.1,19.9,50.7*,44.8,-11.1
Cc1ccccc1NN1C(=O)C=CC1=O,8.0,14.2,15.3,17.9,4.5,-1.6
O=c1oc(Nc2ccc(F)cc2)nc2ccccc12,-2.8,6.5,-135.3,57.9*,-95.4,-15.0
CCN(CC)S(=O)(=O)c1ccccc1/C=N\O,7.9,32.1,-8.8,62.3*,-9.0,-5.4
CC(C)CCNC(=O)C1CCN(S(=O)(=O)c2ccc3c(c2)CC(C)N3C(=O)C2CC2)CC1 (configuration not stated),0.2,-1.7,3.6,-5.8,7.6,-1.7
CC(CCN1C(Nc2ccccc2)=NC[C@@H]1Cc1ccccc1)c1ccccc1 (some centres not stated),15.2,-7.5,-10.7,5.6,-31.2,-4.4
O=C(COC(=O)CCc1ccccc1)NC1CCS(=O)(=O)C1 (configuration not stated),-10.1,-12.6,17.3,-13.7,-0.5,-4.0
Cc1cc(C)c(S(=O)(=O)/N=C2/C=C(Sc3ncn[nH]3)C(=O)c3ccccc32)cc1C,76.7*,58.8*,68.1*,94.3*,106.0*,-59.0*
COc1ccccc1N(Cc1ccccc1)S(=O)(=O)c1cccc(C(=O)Nc2ccc(C)cn2)c1,-3.4,20.4,21.2,53.0*,37.6,0.8
CCN(CC)Cc1cc(Nc2c3ccccc3nc3c4ccccc4n(C)c23)cc(CN(CC)CC)c1O,-87.8,-46.8,-5.1,-44.8,102.0*,16.9
CCOC(=O)c1c(-c2ccc(C)o2)csc1NC(=O)CSc1nnc(C)s1,5.2,-2.3,0.3,-0.2,19.5,-13.4
COCC(=O)O[C@]1(CCN(C)CCCc2nc3ccccc3[nH]2)CCc2cc(F)ccc2[C@@H]1C(C)C,9.3,-8.8,6.4,0.3,90.3*,-13.1
CCCCCCN1C[C@@H](O)[C@H](n2cc(C3CC3)nn2)C[C@@H]1c1ccc(Cl)cc1,4.2,2.9,4.5,14.0,45.4,-13.9
CCOC(=O)[C@@H]1[C@H]2COc3ccccc3[C@H]2N2C(=O)N(c3ccc(Br)cc3)C(=O)[C@]12C,-8.1,-6.7,6.4,-2.5,7.8,11.7
c1ccc(-c2ccc3ccccc3n2)cc1,-34.0,-55.7,-235.7,-19.4,-278.1,10.4
Cc1ccc(-n2nc3cc(C)c(NC(=S)NC(=O)/C=C/c4ccco4)cc3n2)cc1,8.4,69.4*,-134.4,39.5,-257.2,-9.8
COc1ccc(C(CCN2CCCCC2)c2c(OC)cc(OC)c3c(-c4ccccc4)cc(=O)oc23)cc1 (configuration not stated),19.0,-6.3,12.2,-2.6,96.5*,-9.7
Cc1ccc(-c2nc(Nc3ccc(O)cc3)c3ccccc3n2)cc1,-21.3,-32.3,-143.2,21.5,59.3*,-1.2
CC(NC(=O)CN1c2cccc3cccc(c23)S1(=O)=O)c1ccc(S(N)(=O)=O)cc1 (configuration not stated),-1.2,-1.1,0.4,-6.2,9.2,-7.4
O=C(C=Cc1ccccn1)c1ccccc1O,25.1,-10.0,-9.4,47.8,98.0*,-5.2
